Screening data deposited in PubChem BioAssay by National Center for Advancing Translational Sciences (NCATS).
VACV Venus inh – inhibitors of vaccinia virus (Venus reporter); Vaccinia virus Venus reporter expression, fluorescence; Potency, µM (titrated, usually from 36.5 µM), for the others: at the highest dose activity change, negative = inhibition, actives largely listed as inhibitors; hit rate 0.46% among 330,000; AID 720580; calls by dose curve; tested in A549 cells; further: potency means the concentration at half of the fitted maximal effect; nearly all actives have a fitted effect of over 30% in size
FMDV antiviral – antivirals against foot and mouth disease virus | Potency, µM (doses to about 57.9 µM), for inactives: top-dose activity change, negative = inhibition, actives largely listed as inhibitors | AID 1159524 | FMDV antiviral cell-based qHTS | hit rate 1.2% among 410,000; calls by dose curve; tested in HEK293T cells; further: read-out not given here; potency means the concentration at half of the fitted maximal effect; nearly all actives have a fitted effect of over 45% in size
HCMV inh – inhibitors of human cytomegalovirus; hit rate 4.5% among 410,000; activity change, negative = inhibition, % at 57.5 µM; HFF cells, HCMV-luciferase reporter, 72 h; stronger effect = lower value; in the data active means activity change below about -60%; inconclusive means no clear call, values can overlap the other calls; inactive means above about -39%
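Inhibition of viral replication was scored as loss of reporter luminescence in HFFs infected with HCMV-luciferase (MOI 1 PFU/cell) for 72 h; compounds tested at 2 doses, normalized to buffer and Salinomycin controls.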
MARV entry inh – blocks Marburg virus binding to or entry into cells; Marburg virus pseudotyped entry inhibition, cell reporter; Potency, µM (top dose mostly 37.8 µM), for the others: top-dose activity change, negative = inhibition, actives largely listed as inhibitors; hit rate 1.8% among 300,000; calls by dose curve; tested in HEK293 cells; further: potency means the concentration at half of the fitted maximal effect
Vaccinia mCherry – vaccinia inhibition (mCherry reporter). Vaccinia virus mCherry reporter infection, fluorescence. Potency, µM (top dose mostly 36.5 µM), inactives show at the top dose activity change, negative = inhibition, most hits filed as inhibitors. hit rate 0.63% among 310,000. AID 720579; calls by dose curve; tested in A549 cells; further: potency means the concentration at half of the fitted maximal effect; nearly all actives have a fitted effect of over 35% in size
Lassa entry inh – Lassa virus entry inhibition; AID 540256; Lassa virus pseudotype entry inhibition, cell reporter; Potency, µM (top dose mostly 37.9 µM), for inactives: at the highest dose activity change, negative = inhibition, most hits filed as inhibitors; hit rate 1.2% among 300,000; calls by dose curve; tested in HEK293 cells; further: potency means the concentration at half of the fitted maximal effect; nearly all actives have a fitted effect of over 50% in size
* = called active by the depositor; i = inactive; ? = inconclusive; nt = not tested or not shown; + = active, no number; [ ] = remark or other dose. The list is not random: actives were taken first. Their share in the collection is about 6.5%. On the % scale 0 is the no-effect control and ±100 the full control effect.

SMILES	VACV Venus inh	FMDV antiviral	HCMV inh	MARV entry inh	Vaccinia mCherry	Lassa entry inh
O=C(C#Cc1ccccc1)c1cccc([N+](=O)[O-])c1	-15.6%	25.1µM*	-24.1	12.6µM*	i	?
COc1cc(=O)n2c(c1C(=O)NCc1nccs1)CCN(Cc1ccccc1F)CC2	-16.7%	-7.7%	nt	nt	-5.3%	nt
Oc1cccc2c(NC(=S)Nc3ccc(OC(F)F)cc3)cccc12	4.4%	?	-98.8*	?	?	?
CCOC(=S)SCC(=O)Nc1nc(-c2ccccc2)cs1	-27.6%	-14.6%	-72.8*	?	-18.6%	?
Cc1ccc(-n2c(SCC(=O)c3c(N)n(C)c(=O)n(C)c3=O)nc3sc4c(c3c2=O)CCCC4)c(C)c1	-16.1%	11.9%	-67.9*	?	4.7%	-6.7%
Cn1c(=O)c([N+](=O)[O-])c(N2CCSCC2)c2ccccc21	-22.2%	?	?	3.6%	?	?
COc1cc(=O)n2c(c1C(=O)NC(C)c1ccco1)CCN(Cc1cc(C)ccc1C)CC2 (stereo not drawn)	8.0%	-14.6%	nt	nt	-8.0%	nt
COc1ccc(N2CCC(CNC(=S)Nc3c(C)cc(C)cc3C)C2)cc1 (stereo not drawn)	nt	0.0%	-70.2*	nt	nt	nt
C=Cc1ccc(Cn2c(C(=O)O)c(CNCc3cc(OC)ccc3OC)c3ccc(C)cc32)cc1	-12.4%	0.0%	-103.6*	nt	-13.9%	-2.7%[46.1 µM]
O=C1C(NS(=O)(=O)c2ccc(Br)cc2)=C(N2CCCCC2)C(=O)c2ccccc21	nt	-8.0%	6.3	nt	nt	nt
COc1ccc(S(=O)(=O)Nc2ccc3c(c2)C(=O)N([C@H](C)CO)C[C@H](C)[C@@H](CN(C)S(=O)(=O)c2ccc(OC)cc2)O3)cc1	?	-7.9%	-91.8*	nt	?	nt
COc1cccc2c1OC[C@@H](CO)[C@H]2N(C)C(=O)Nc1ccc(Cl)cc1Cl	-17.9%	-2.1%	-61.6*	-23.7%	i	-30.0%
O=C1O[C@@H](N2CCN(C/C=C\c3ccccc3)CC2)c2ccccc21	nt	nt	nt	2.9%	nt	nt
Cc1ccc(NNc2c(C)nc3ccccc3nc2=O)cc1	-16.9%	18.8%	-67.0*	-10.4%[46.1 µM]	?	-28.2%
Cc1nn(C(=O)c2ccc(Cl)cc2)c(C)c1Sc1ccc(Cl)cc1	-4.3%	?	-2.0	nt	-16.3%	-27.3%[46.1 µM]
CCCCNC(=O)c1ccccc1C(=O)NCCCC	nt	-11.6%	6.0	-12.6%	nt	0.5%
COc1ccc(-c2c(-c3ccc4c(c3)OCO4)noc2-c2ccsc2)cn1	-11.5%	nt	nt	nt	-0.8%	nt
COc1ccc(/C(C)=N/OCC(=O)N=Nc2c(O)[nH]c3ccc(Br)cc23)cc1	0.5%	39.8µM*	-19.4	?	-10.5%	-2.2%
CNC(=O)c1c(NC(=O)/C=C/c2ccccc2Cl)sc2c1CCC2	?	-15.3%	-10.7	nt	-32.7%	-2.0%[46.1 µM]
COCCn1c(C)cc(C(=O)COc2cccnc2[N+](=O)[O-])c1C	2.3%	-12.0%	-84.4*	23.9%[46.1 µM]	i	6.7%[46.1 µM]
CC1CCN(C(=O)C(C)OC(=O)c2ccc(S(C)(=O)=O)c([N+](=O)[O-])c2)CC1 (stereo not drawn)	-19.1%	nt	nt	nt	-16.3%	nt
Cc1nc(N2CCN(C(=O)c3ccco3)CC2)c2c3c(sc2n1)CCCC3	-21.9%	nt	-25.4	?	?	-55.7%
CCCCn1cc(S(=O)(=O)c2ccc(C)c(C)c2)c(=O)c2cc(F)c(N(CC)CC)cc21	-26.0%	-2.3%	-5.3	nt	-11.9%	?
O=C(Nc1ccccn1)c1ccc(-c2ccccc2)cc1	-13.7%	-68.3%	-78.3*	1.12µM*	7.3%	?
Cc1ccccc1NC1=C/C(=N\S(=O)(=O)c2cccs2)c2ccccc2C1=O	nt	10µM*	-106.2*	3.66µM*	nt	?
SMILES	VACV Venus inh	FMDV antiviral	HCMV inh	MARV entry inh	Vaccinia mCherry	Lassa entry inh
COc1ccc(CCNc2oc(COc3ccccc3F)nc2C#N)cc1OC	-25.5%	-0.4%	-3.4	?	i	?
COc1cccc(CC2(CO)CCCN(Cc3cn(C)c4ccccc34)C2)c1 (stereo not drawn)	nt	-20.9%	?	nt	nt	nt
CCC(Sc1nc2nccnc2c(=O)n1Cc1ccc(OC)cc1)C(=O)NC1CCCCC1 (stereo not drawn)	-6.5%	7.08µM*	-29.3	nt	-19.9%	9.5%[46.1 µM]
CC(=NCc1ccco1)c1c(O)n(C2CCCCC2)c(=O)[nH]c1=O	nt	-18.0%	-3.8	18.0%	nt	2.1%
COc1cc(C(=O)OCC(=O)NC2CCCC2)cc(NC(=O)c2ccco2)c1OC	nt	7.9%	-20.8	-12.5%	nt	-0.5%
CCOC(=O)c1cccc(NC(=O)c2cnc3sc(N4CCOCC4)nn3c2=O)c1	-3.3%	?	-5.7	nt	-10.3%	-12.9%[46.1 µM]
COc1ccc(-c2cc(=O)n(-c3nc4ccccc4[nH]3)[nH]2)cc1	nt	12.3%	-89.7*	?	nt	?
Cc1cccc(C)c1-n1nnnc1C(c1cc2ccccc2o1)N1CCN(C/C=C/c2ccccc2)CC1 (stereo not drawn)	-11.0%	-5.0%	-61.9*	nt	10.6%	nt
CCOc1ccc(C2CC(=O)c3c([nH]c(C(=O)OCCOc4ccccc4)c3C)C2)cc1 (stereo not drawn)	?	-23.2%	-106.0*	-1.3%[46.1 µM]	-17.4%	?
COc1ccc(NC(=O)CN2CCCCC2)cc1S(=O)(=O)N1CCCCC1	-20.2%	-5.2%	9.6	-18.7%	-7.0%	?
O=C(C[C@H]1C(=O)N(c2ccccc2)C[C@@H]1Cc1ccccc1)Nc1ccc(Br)cc1	-26.4%	0.0%	23.1	nt	i	nt
COc1ccc(NC(=O)Cc2ccccc2F)cn1	-16.4%	31.3%	45.8	9.6%[46.1 µM]	-12.6%	?
CCOc1ccc(CCNC(=O)c2cnc3sc(N4CCCC4)nn3c2=O)cc1	?	28.2µM*	-24.0	nt	?	?
O=C(CSc1nnc(-c2n[nH]c3ccccc23)n1-c1ccccc1)Nc1cccc(Cl)c1	-25.9%	-28.1%	-73.1*	?	?	?
O=C(Cc1ccccc1)Nc1nc(=O)c2ccccc2s1	-11.9%	15.3%	-2.3	8.1%	-15.3%	-6.9%
CS(=O)(=O)N1CCN(c2ccc(NC(=O)c3ccc([N+](=O)[O-])o3)cc2)CC1	nt	45.2%	-101.1*	4.4%	nt	6.7%
Cc1ccc(C(=O)Nc2ncc(Cc3ccc(SC(F)F)cc3)s2)cc1	?	-27.5%	-63.4*	-25.0%	-24.7%	?
CC(=O)Nc1ccc(S(=O)(=O)NCCSCc2ccccc2Cl)cc1	?	-27.3%	-84.4*	?	-15.3%	?
Nc1c(C(O)(C(F)(F)F)C(F)(F)F)cc(C(O)(C(F)(F)F)C(F)(F)F)c2ccccc12	?	?	nt	11.2µM*	11.2µM*	22.4µM*
CC(=O)Nc1ccc(NC(=O)CSc2cn(CC(=O)N(C(C)C)C(C)C)c3ccccc23)cc1	-9.1%	-3.2%	7.4	nt	-6.7%	-0.4%[46.1 µM]
